Results as given in the supplement of paper PMC12494721.
Counter-ions that a name gives are not always drawn.

Columns and labels:
Conditions in all cases: incubation time: 27 h, anaerobic, 37 °C;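 for the amine columns active = adjusted P below 0.05 in both replicates with a change the same way and a mean fold change under 0.8 or over 1.25; inactive = the rest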
[1] = test system: Clostridium sporogenes DSM 1664; assay: growth (OD595) fold change vs plate DMSO controls (fold change (ratio)); higher = more growth
Summary of the method: (§1)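 Anaerobic mGAM cultures in 96-well plates were grown for 27 h at 37 °C, and absorbance was then read at 595 nm. After blank and compound background correction with 20 µM compound solutions in water, a calibration factor of 5 gave OD. Growth is the fold change relative to the median of each plate's DMSO controls. Values are means of 2 biological replicates, with fold changes above 1.5 set to NA.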

Escherichia coli IAI1 [2] = assay: as above
Summary of the method: as §1

[3] = test system: Klebsiella aerogenes DSM 30053; assay: as above
Summary of the method: as §1

[4] = test system: Klebsiella aerogenes DSM 30053; assay: fold change of Histamine concentration vs plate DMSO controls (fold change (ratio)); higher = more amine produced, active = hit call of the paper (significant change in both replicates, either direction)
Summary of the method: (§2)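 In 80 µL wells, cultures of four gut bacterial strains in mGAM started at OD 0.1 before a 1:1 dilution and grew anaerobically at 37 °C for 27 h. Compounds were added to 20 µM final, except sweeteners at 50 µM final. After extraction of whole cultures with cold acetonitrile/methanol plus 0.1% formic acid and centrifugation, amines were measured by LC–triple-quadrupole MS in dynamic MRM mode against external calibration curves, with within-batch drift correction. Values give fold change over DMSO controls on the same plate, averaged across 2 biological replicates.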

[5] = test system: Clostridium sporogenes DSM 1664; assay: fold change of Tryptamine concentration vs plate DMSO controls (fold change (ratio)); higher = more amine produced, active = hit call of the paper (significant change in both replicates, either direction)
Summary of the method: as §2

[6] = test system: Ruminococcus gnavus DSM 108212; assay: as above
Summary of the method: as §2

Escherichia coli IAI1 [7] = assay: fold change of Putrescine concentration vs plate DMSO controls (fold change (ratio)); higher = more amine produced, active = hit call of the paper (significant change in both replicates, either direction)
Summary of the method: as §2

[8] = test system: Klebsiella aerogenes DSM 30053; assay: as above
Summary of the method: as §2

Escherichia coli IAI1 [9] = assay: fold change of Cadaverine concentration vs plate DMSO controls (fold change (ratio)); higher = more amine produced, active = hit call of the paper (significant change in both replicates, either direction)
Summary of the method: as §2

[10] = test system: Klebsiella aerogenes DSM 30053; assay: as above
Summary of the method: as §2

[11] = test system: Ruminococcus gnavus DSM 108212; assay: fold change of 2-Phenylethylamine concentration vs plate DMSO controls (fold change (ratio)); higher = more amine produced, active = hit call of the paper (significant change in both replicates, either direction)
Summary of the method: as §2

[12] = test system: Ruminococcus gnavus DSM 108212; assay: growth (OD595) fold change vs plate DMSO controls (fold change (ratio)); higher = more growth
Summary of the method: as §1

SMILES | growth [1] | growth (Escherichia coli IAI1 [2]) | growth [3] | fold change of Histamine concentration [4] | fold change of Tryptamine concentration [5] | fold change of Tryptamine concentration [6] | fold change of Putrescine concentration (Escherichia coli IAI1 [7]) | fold change of Putrescine concentration [8] | fold change of Cadaverine concentration (Escherichia coli IAI1 [9]) | fold change of Cadaverine concentration [10] | fold change of 2-Phenylethylamine concentration [11] | growth [12]
COc1ccc(C(Cl)=C(c2ccc(OC)cc2)c2ccc(OC)cc2)cc1 [Chlorotrianisene] (20 µM) | 1.07 | 0.924 | 0.946 | 0.94 (inactive) | 0.978 (inactive) | 1.06 (inactive) | 1.01 (inactive) | 0.998 (inactive) | 1 (inactive) | 1 (inactive) | 1.07 (inactive) | –
O=c1[nH]cnc2c1ncn2[C@@H]1O[C@H](CO)[C@@H](O)[C@H]1O [Inosine] (20 µM) | 0.976 | 1.01 | 1.01 | 1.01 (inactive) | 1.06 (inactive) | 0.997 (inactive) | 1.02 (inactive) | 1.02 (inactive) | 1.01 (inactive) | 0.997 (inactive) | 0.963 (inactive) | 0.919
COc1ccc(C(=O)CC(=O)c2ccc(C(C)(C)C)cc2)cc1 [Avobenzone] (20 µM) | 0.839 | 0.95 | 0.975 | 1.01 (inactive) | 0.932 (inactive) | 1.02 (inactive) | 0.998 (inactive) | 0.993 (inactive) | 1.05 (inactive) | 0.988 (inactive) | 1.08 (inactive) | 0.891
COc1ccc2cc1Oc1ccc(cc1)C[C@H]1c3c(cc4c(c3Oc3cc5c(cc3OC)CCN(C)[C@@H]5C2)OCO4)CCN1C [Cepharanthine] (20 µM) | 0.965 | 0.982 | 1.02 | 1.04 (inactive) | 0.993 (inactive) | 0.945 (inactive) | 0.952 (inactive) | 1.01 (inactive) | 1.03 (inactive) | 1 (inactive) | 0.981 (inactive) | 0.925
CNCCCC1c2ccccc2C=Cc2ccccc21 [Protriptyline hydrochloride] (20 µM) | 0.921 | 1.01 | 0.958 | 1.02 (inactive) | 1.12 (inactive) | 0.848 (inactive) | 1.17 (inactive) | 1.02 (inactive) | 1.12 (inactive) | 0.998 (inactive) | 0.829 (inactive) | 0.968
O=C1CN(/N=C/c2ccc([N+](=O)[O-])o2)C(=O)N1 [Nitrofurantoin] (20 µM) | 1.01 | 0.997 | 0.868 | 1.07 (inactive) | 0.931 (inactive) | 0.808 (inactive) | 0.729 (active) | 0.962 (inactive) | 1.81 (active) | 0.997 (inactive) | 0.923 (inactive) | –
C/C=C(/C(=C/C)c1ccc(O)cc1)c1ccc(O)cc1 [Dienestrol] (20 µM) | 1.09 | 1.01 | 1.04 | 1.02 (inactive) | 0.782 (inactive) | 0.285 (active) | 1.06 (inactive) | 0.995 (inactive) | 1.02 (inactive) | 1.03 (inactive) | 0.344 (inactive) | –
CC(=O)[C@H]1CC[C@H]2[C@@H]3C[C@H](C)C4=CC(=O)CC[C@]4(C)[C@H]3[C@@H](O)C[C@]12C [Medrysone] (20 µM) | 1.08 | 1.03 | 1.05 | 1.02 (inactive) | 1.03 (inactive) | 1.01 (inactive) | 0.978 (inactive) | 1 (inactive) | 1.02 (inactive) | 0.996 (inactive) | 1.01 (inactive) | 1.03
O=C(c1ccc(F)cc1)C1CCN(CCn2c(=O)[nH]c3ccccc3c2=O)CC1 [Ketanserin tartrate hydrate] (20 µM) | 1.21 | 0.974 | 1.02 | 1.05 (inactive) | 1.18 (inactive) | 1.01 (inactive) | 1.03 (inactive) | 1.02 (inactive) | 0.963 (inactive) | 1.02 (inactive) | 1.02 (inactive) | 1.06
O=C1C(=O)c2ccccc2C(O)=C1C1CCC(c2ccc(Cl)cc2)CC1 (centres undefined) [Atovaquone] (20 µM) | 1.24 | 1.02 | 1.07 | 1.01 (inactive) | 0.793 (inactive) | 0.753 (active) | 0.973 (inactive) | 1.03 (inactive) | 0.989 (inactive) | 1 (inactive) | 0.747 (active) | –
CC(C)(O/N=C(\C(=O)N[C@@H]1C(=O)N2C(C(=O)[O-])=C(C[n+]3ccccc3)CS[C@H]12)c1csc(N)n1)C(=O)O [Ceftazidime pentahydrate] (20 µM) | 0.781 | 0.132 | 0.595 | 1.18 (inactive) | 1.04 (inactive) | 0.877 (inactive) | 2.08 (active) | 0.905 (inactive) | 2.09 (active) | 1.16 (inactive) | 0.865 (inactive) | –
CCC(C)(C)C(=O)O[C@H]1C[C@@H](C)C=C2C=C[C@H](C)[C@H](CC[C@@H]3C[C@@H](O)CC(=O)O3)[C@H]21 [Simvastatin] (20 µM) | 1.01 | 1.05 | 1.25 | 0.919 (inactive) | 0.967 (inactive) | 0.995 (inactive) | 1 (inactive) | 1.03 (inactive) | 1 (inactive) | 1.03 (inactive) | 0.991 (inactive) | –
CC/C(=C(\c1ccccc1)c1ccc(OCCN(C)C)cc1)c1ccccc1 [Tamoxifen citrate] (20 µM) | 1.11 | 1.06 | 1.02 | 0.918 (inactive) | 0.977 (inactive) | 0.657 (active) | 1.06 (inactive) | 0.989 (inactive) | 1.05 (inactive) | 1 (inactive) | 0.738 (inactive) | –
